Assay [1] in a line: qHTS RealTime-Glo MT Cell Viability Assay in HepG2 cells - 8 hour (AID 1224873). Note: nearly all actives have a fitted effect of over 55% in size. The following applies: RealTime-Glo luminescence; series mostly up to 76.8 µM. An outline of the steps:
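Real-time viability: cells seeded at 600 per well together with NanoLuc and cell-permeant prosubstrate, compounds added after 5 h incubation. Luminescence tracked at 0, 8, 16, 24, 32 and 40 h of exposure.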

Assay [2] is described as follows: A CellTox Green Cytotoxicity Assay to monitor cytotoxicity in HEK293 cells - 24 hour (AID 1224875). Note: nearly all actives have a fitted effect of over 45% in size. The conditions noted are these: CellTox Green fluorescence; series mostly up to 76.8 µM. The method, boiled down: (§1)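 Fluorescence intensity, read at 0, 8, 16, 24, 32 and 40 h of compound treatment, reflected dye binding to DNA of dead HEK293 cells; compounds (23 nL, DMSO) were added 5 h after plating cells with reagent.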

A short description of assay [3]: A CellTox Green Cytotoxicity Assay to monitor cytotoxicity in HepG2 cells - 16 hour (AID 1224876). Note: nearly all actives have a fitted effect of over 45% in size. The following applies: CellTox Green fluorescence; series mostly up to 76.8 µM. An outline of the steps:
(§2)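 Using 1536-well format, dye-containing HepG2 suspension was seeded, allowed 5 h at 37 C/5% CO2, dosed by pintool with compounds, positive and negative controls, and imaged for fluorescence across 40 h.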

The nature of assay [4]: qHTS RealTime-Glo MT Cell Viability Assay in HepG2 cells - 32 hour (AID 1224877). Note: nearly all actives have a fitted effect of over 55% in size. The conditions noted are these: RealTime-Glo luminescence; series mostly up to 76.8 µM. The method, boiled down:
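qHTS, HepG2, 600 cells/well, RealTime-Glo (NanoLuc + prosubstrate) added with cells; 5 h preincubation; DMSO compound addition; 37 C; luminescence at 0/8/16/24/32/40 h.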
(In general: In qHTS, concentration-response curves come from the screen itself.)

Assay [5] is described as follows: A CellTox Green Cytotoxicity Assay to monitor cytotoxicity in HepG2 cells - 24 hour (AID 1224878). Note: nearly all actives have a fitted effect of over 45% in size. The conditions noted are these: CellTox Green fluorescence; series mostly up to 76.8 µM. An outline of the steps: as §2
Assay [6] is described as follows: A CellTox Green Cytotoxicity Assay to monitor cytotoxicity in HepG2 cells - 40 hour (AID 1224879). Note: nearly all actives have a fitted effect of over 40% in size. Note: potency is the fitted concentration of half-maximal effect. The conditions noted are these: CellTox Green fluorescence; series mostly up to 76.8 µM. An outline of the steps: as §2
The nature of assay [7]: qHTS RealTime-Glo MT Cell Viability Assay in HEK293 cells - 0 hour (AID 1224880). Note: top concentration of the series differs between compounds; nearly all actives have a fitted effect of over 45% in size. The following applies: RealTime-Glo luminescence; series mostly up to 76.8 µM. An outline of the steps: (§3)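 Viable HEK293 cells reduce a cell-permeant prosubstrate; the product diffuses out and is consumed by NanoLuc in the medium to give light. Compounds went in after a 5 h incubation and plates were read over the treatment course.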

Assay [8] in a line: A CellTox Green Cytotoxicity Assay to monitor cytotoxicity in HEK293 cells - 32 hour (AID 1224881). Note: nearly all actives have a fitted effect of over 40% in size. The following applies: CellTox Green fluorescence; series mostly up to 76.8 µM. The method, boiled down: as §1
Assay [9] in a line: qHTS RealTime-Glo MT Cell Viability Assay in HEK293 cells - 40 hour (AID 1224874). Note: nearly all actives have a fitted effect of over 50% in size. The following applies: RealTime-Glo luminescence; max response: active compounds read low. An outline of the steps:
as §3

Where “and” joins values, the source holds several entries; their conditions need not be identical. Identical values can stand only once. Results filed as inconclusive are left out. Values without a mark were called inactive. Calls of active or inactive are those of the source. Calls come from the whole dose curve; as a rule, active = well fitted curve in the direction sought with a large enough effect in the repeat runs; inconclusive = weak or mixed curves; inactive = no such curve, though single readings can be large; an effect the other way counts as inactive or inconclusive.
% is set by controls: 0 for no effect and ±100 for the full control effect.

`[Cl][In]([Cl])[Cl]`: the Potency entry in assay [1], in assay [2], in assay [3], in [4], in assay [5] and in [6] was “inactive” each time. Besides, the Potency entry in [7] and in [8] was “inactive” throughout.

As for `COc1ccc(CCN(C)CCCC(C#N)(c2ccc(OC)c(OC)c2)C(C)C)cc1OC` (stereo unspecified), the Potency entry in assay [2], in [3] and in assay [8] was “inactive” in each case. Besides, in assay [6], the Potency was 48.9 µM (active).

For the molecule `C/C=C/c1ccc(OCC)c(O)c1`, the Potency entry in assay [1], in assay [2], in [3], in [4], in assay [5] and in assay [6] was “inactive” in each case. Moreover, the Potency result in [7] and in assay [8] was “inactive” in each case. Besides, in [9], the max response is -14.3% and 2.47%.

The values above are taken from PubChem BioAssay (Tox21).
